# Screen size: about 310,000 compounds; about 14,000 (4.5%) showed an effect of 50% or more. The effect is printed as a negative number. For the sample, strong results were picked, then their nearest neighbours and some compounds at random.
# Target: human ether-à-go-go-related gene (hERG) potassium channel (human, UniProt Q12809)
# Assay: primary screen, population patch clamp on CHO cells stably expressing hERG; higher = less effect of the substance
# 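Note: peak tail current of the secondary pulse compared with the same well before compound.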
# human ether-à-go-go-related gene (hERG) potassium channel, sequence (Q12809 whole entry, looked up): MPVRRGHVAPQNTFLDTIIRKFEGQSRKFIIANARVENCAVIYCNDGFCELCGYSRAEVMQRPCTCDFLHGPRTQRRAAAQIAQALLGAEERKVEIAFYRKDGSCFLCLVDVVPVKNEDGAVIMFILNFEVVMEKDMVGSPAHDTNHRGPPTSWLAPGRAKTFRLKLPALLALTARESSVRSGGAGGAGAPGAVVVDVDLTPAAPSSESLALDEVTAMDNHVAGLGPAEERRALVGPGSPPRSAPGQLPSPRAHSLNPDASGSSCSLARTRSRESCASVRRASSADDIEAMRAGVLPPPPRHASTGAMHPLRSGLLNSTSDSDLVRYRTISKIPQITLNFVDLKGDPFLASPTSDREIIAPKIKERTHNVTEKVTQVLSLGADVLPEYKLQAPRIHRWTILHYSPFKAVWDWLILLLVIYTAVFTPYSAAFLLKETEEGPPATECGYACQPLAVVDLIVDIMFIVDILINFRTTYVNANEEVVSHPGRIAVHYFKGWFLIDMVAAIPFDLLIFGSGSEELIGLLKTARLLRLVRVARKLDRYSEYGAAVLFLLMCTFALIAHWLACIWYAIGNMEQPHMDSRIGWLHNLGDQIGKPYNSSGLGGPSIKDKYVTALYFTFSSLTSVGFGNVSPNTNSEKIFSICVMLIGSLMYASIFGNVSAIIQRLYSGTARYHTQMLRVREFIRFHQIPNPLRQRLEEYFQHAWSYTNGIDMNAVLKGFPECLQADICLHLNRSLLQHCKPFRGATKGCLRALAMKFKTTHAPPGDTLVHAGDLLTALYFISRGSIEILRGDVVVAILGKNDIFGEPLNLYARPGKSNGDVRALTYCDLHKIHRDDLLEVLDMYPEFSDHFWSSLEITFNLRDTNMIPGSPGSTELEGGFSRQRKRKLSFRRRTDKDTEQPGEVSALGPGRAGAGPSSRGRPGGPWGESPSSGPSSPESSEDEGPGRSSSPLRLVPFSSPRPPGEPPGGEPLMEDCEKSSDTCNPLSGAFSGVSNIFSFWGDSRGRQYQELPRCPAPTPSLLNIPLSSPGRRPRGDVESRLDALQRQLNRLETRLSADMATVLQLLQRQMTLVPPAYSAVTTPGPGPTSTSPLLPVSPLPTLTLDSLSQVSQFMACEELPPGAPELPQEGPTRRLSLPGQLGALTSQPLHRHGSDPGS
row,SMILES,"hERG current change (%, negative = inhibition) at 10uM"
1,COc1ccc(OCC(=O)N2CCN(C(=O)c3ccc([N+](=O)[O-])cc3)CC2)cc1,-67.2%
2,CCc1ccccc1NC(=S)N(CCN(C)C)C(C)c1cccnc1 (stereo not shown),-7.25%
3,COc1cc(C(=O)N2CCN(c3ccccc3O)CC2)ccc1OCC(=O)N1CCOCC1,3.06%
4,O=C(CCCN1CCC(NC(=O)c2ccccc2)CC1)c1ccc(Cl)cc1,-77.8%
5,CCCNC(=O)c1nn2c(C(F)(F)F)cc(-c3ccccc3)nc2c1Cl,-4.1%
6,O=C(c1cccs1)N(Cc1cccc(Cl)c1)C1CCS(=O)(=O)C1 (stereo not shown),-52%
7,O=C(NC1CCCCC1)N(Cc1nc2ccccc2c(=O)[nH]1)C1CCCCC1,2.79%
8,CC(Sc1nncn1C)C(=O)Nc1ccccc1-c1ccccc1 (stereo not shown),8.27%
9,CC(C)c1ccc(OCc2ccc(C(=O)NN3CCN(C)CC3)o2)cc1,-31.7%
10,O=C1CC2(CCCCC2)Oc2ccccc21,14.4%
11,O=C1OC(c2ccc(Cl)cc2)=C/C1=C/c1cccnc1,23.3%
12,CCN(CC)CCN(C(=O)c1ccc(S(=O)(=O)N(CC)c2ccccc2)cc1)c1nc2c(OC)ccc(OC)c2s1.Cl,-27%
13,Cc1ccc(CSc2nc3ccccc3c(=O)n2CCCC(=O)NCc2ccco2)cc1,-2.71%
14,COc1ccc(NC(=O)CCC(=O)N(Cc2ccc(OC)c(OC)c2)c2nccs2)cc1,13.5%
15,CCN(CC)S(=O)(=O)c1ccc(-c2nnc(SCc3nnc(-c4ccc(C)cc4)o3)n2CC)cc1,-55.2%
16,CC(C)C(=O)N1CCN(c2ccccc2NC(=S)NC(=O)c2cccs2)CC1,-2.66%
17,CCOC(=O)c1c(CN2CCN(C)CC2)oc2ccc(O)cc12,-38%
18,COc1ccc(N2CCN(C(=S)NCc3ccccc3)CC2)cc1,15.3%
19,CN(C)S(=O)(=O)c1ccc(C(=O)OCc2ccc([N+](=O)[O-])cc2)cc1,17.6%
20,COc1cc(OC)cc(-c2cc3nc4c(c(N5CCN(c6ncccn6)CC5)n3n2)CCCC4)c1,4.89%

row,SMILES,"hERG current change (%, negative = inhibition) at 10uM"
1,COC(=O)C1=C(c2ccc(F)cc2OCc2ccccc2)C[C@@H]2CC[C@H]1N2C(=O)NCc1ccc(OC)c(OC)c1,-2.13%
2,Cc1cnc(C(=O)Nc2cc(S(=O)(=O)N3CCOCC3)ccc2N2CCN(C)CC2)cn1,-18.6%
3,COc1ccc(-c2nc(CNS(=O)(=O)c3ccc(OC)c(OC)c3)cs2)cc1,-1.76%
4,Cc1nc(Nc2ccc(Cl)cc2)c2oc3ccccc3c2n1,3.95%
5,CCN(CC)CCCNC(=O)c1cn(C)c2ccc(S(=O)(=O)N(C)C)cc2c1=O,3.07%
6,Cc1ccccc1NC(=O)c1cccc(S(=O)(=O)N2CCOCC2)c1,31.9%
7,C=CCOc1ccccc1CN1CCC(Cc2ccccc2)CC1,-70.3%
8,Cc1cc(C(=O)NC(C)c2ccccc2)c2cc(F)ccc2n1 (stereo not shown),3.06%
9,COc1cc2c3c(c1OC)C1(C=CC(=NO)C=C1)CC3N(C(C)=O)CC2 (stereo not shown),13.8%
10,COCc1cc(C)n(CC(=O)NCC2CCCO2)c(=O)c1C#N (stereo not shown),12%
11,COc1ccc(-c2cc3c(=O)n(CC(=O)NCCCc4ccccc4)ncn3n2)cc1,7.35%
12,Cc1ccc(C(=O)N/C(=C\c2cn(S(=O)(=O)N(C)C)c3ccccc23)C(=O)NCCCN2CCOCC2)cc1,-18.7%
13,CCn1ncc(CN2CCN(Cc3ccc(OC)c(C)c3C)C(CCO)C2)c1C (stereo not shown),-19.9%
14,COc1ccc(S(=O)(=O)N(CCCN2CCOCC2)Cc2cccc3ccccc23)cc1,-48.6%
15,CCn1cc(C(=O)NCCC(C)C)c(=O)c2cc(S(=O)(=O)N3CCCCC3)ccc21,-7.53%
16,COc1ccccc1-n1cc2ccc([N+](=O)[O-])cc2n1,8.8%
17,CC(=C/c1ccc(C(C)C)cc1)/C=N/NC(=O)Cn1nnnc1N,17.3%
18,Clc1ccc(Cn2ncc3c(N4CCCCC4)ncnc32)cc1,-14.4%
19,CN(C)c1ccc2c3c(ccc(N(C)C)c13)COC2,-34.8%
20,Cn1c(=O)n(C)c2cc(NC(=O)COc3ccc(F)cc3)ccc21,-41.8%

row,SMILES,"hERG current change (%, negative = inhibition) at 10uM"
1,Cc1nc2ccccc2nc1N1CCOCC1,5.42%
2,Oc1ccc2ccccc2c1CN1CCN(C/C=C/c2ccccc2)CC1,14%
3,COc1cccc(C2c3[nH]c4ccccc4c3CCN2Cc2cccc(C)n2)c1 (stereo not shown),-26.6%
4,O=C(CCS(=O)(=O)c1ccc(F)cc1)Nc1nnc(-c2ccc(F)cc2)o1,-10.7%
5,C=CCn1c(=NC(=O)C2CCCCC2)sc2cc(NC(C)=O)ccc21,-2.15%
6,CN1C2CCC1CC(NC(=O)c1ccc([N+](=O)[O-])cc1)C2 (stereo not shown),3.81%
7,CCN(CC)CCN(C(=O)c1ccc(S(=O)(=O)N2CCOCC2)cc1)c1nc2cc3c(cc2s1)OCCO3.Cl,-69.2%
8,CCn1c(SCC(=O)N/N=C/c2ccccc2OCC(=O)O)nnc1-c1ccc(C)cc1,3.57%
9,COc1ccc(C2C(C(=O)c3ccco3)=C(O)C(=O)N2CC2CCCO2)cc1OC (stereo not shown),24.1%
10,O=c1[nH]c(=O)n(Cc2ccco2)c(O)c1C=NC1CC1,9.35%
11,Cc1cc(C)n2cc(-c3ccc(Cl)cc3)c(C(=O)O)c2n1,-50.9%
12,COc1ccc(OC)c(-n2c(SCC(C)=O)nnc2-c2cccc(S(=O)(=O)N(C)C)c2)c1,-16.9%
13,CS(=O)(=O)c1ccccc1C(=O)N1CCN(Cc2ccccc2)CC1,23.7%
14,CCOc1ccc(NS(=O)(=O)c2ccc(C(=O)NC3CCN(Cc4ccccc4)CC3)cc2)cc1,3.07%
15,COc1cc(C(C)=O)ccc1OCC(O)CN1CCN(c2ccc(C)cc2C)CC1 (stereo not shown),-58.3%
16,COc1cccc(/C=N/NC(=O)CC(=O)NCCc2ccccc2)c1OC,6.02%
17,Cc1cccc(/C=C2\Sc3ccc(C(=O)N4CCCCC4)cc3N(C)C2=O)c1,12.1%
18,Cc1ccc(C2=NN(CC(=O)NCCN(CC(C)C)CC(C)C)C(=O)CC2)cc1,-50.2%
